Compound activity (PubChem BioAssay)
USP10 block = blocks human USP10 ubiquitin-rhodamine cleavage; purified USP10, Ub-rhodamine fluorescence, 60 min; inhibition, % at 20 µM; hit rate 1.1% among 47,000; AID 1645856
Target sequence (Q14694 whole entry, looked up): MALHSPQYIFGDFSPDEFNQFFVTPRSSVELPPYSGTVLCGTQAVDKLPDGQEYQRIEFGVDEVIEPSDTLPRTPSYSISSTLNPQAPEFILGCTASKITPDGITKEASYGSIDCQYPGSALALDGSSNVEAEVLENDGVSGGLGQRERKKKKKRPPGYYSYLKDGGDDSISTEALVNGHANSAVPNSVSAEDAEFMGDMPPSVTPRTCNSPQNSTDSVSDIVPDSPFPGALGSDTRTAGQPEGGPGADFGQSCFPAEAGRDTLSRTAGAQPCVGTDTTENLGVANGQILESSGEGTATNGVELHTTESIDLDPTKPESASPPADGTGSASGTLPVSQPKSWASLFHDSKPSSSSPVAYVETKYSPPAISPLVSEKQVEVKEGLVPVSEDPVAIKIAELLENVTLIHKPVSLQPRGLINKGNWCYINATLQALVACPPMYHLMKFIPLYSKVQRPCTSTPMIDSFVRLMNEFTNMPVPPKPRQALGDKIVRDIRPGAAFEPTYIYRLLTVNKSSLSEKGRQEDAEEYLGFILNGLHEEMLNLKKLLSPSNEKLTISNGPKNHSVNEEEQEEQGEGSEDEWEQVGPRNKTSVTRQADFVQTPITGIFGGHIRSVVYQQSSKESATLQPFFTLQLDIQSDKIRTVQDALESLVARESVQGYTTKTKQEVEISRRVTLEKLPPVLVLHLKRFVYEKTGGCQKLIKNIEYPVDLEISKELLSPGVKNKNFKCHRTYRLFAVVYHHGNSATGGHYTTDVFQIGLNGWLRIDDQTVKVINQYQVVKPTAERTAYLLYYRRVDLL
UCHL1 inh = inhibitors of human UCHL1 deubiquitinase | purified UCHL1, Ub-rhodamine cleavage fluorescence | inhibition, % at 20 µM | hit rate 0.2% among 47,000
USP7 inh = blocks human USP7 ubiquitin-rhodamine cleavage; Q93009; purified USP7, Ub-rhodamine cleavage fluorescence; inhibition, % at 20 µM; hit rate 0.3% among 47,000; AID 1645854
USP8 block = inhibitors of human USP8 deubiquitinase. P40818. purified USP8, Ub-rhodamine cleavage fluorescence, 30 min. inhibition, % at 20 µM. hit rate 4.2% among 47,000. AID 1645853
Starred values were filed as active, the others as inactive. An excerpt weighted towards active compounds, which were near 4.6% of everything screened. Rule as the data show it: active = inhibition above about 30%; inactive = the rest.

`CC(OC(=O)/C=C/c1ccc(Cl)cc1)C(=O)Nc1ccccc1` (stereo not drawn) gave USP10 block 4, UCHL1 inh 4, USP7 inh 12 and USP8 block 14.
Screening COc1cccc2c1OCC(=O)N(C1CCCC1)C2C(=O)NC1CCCC1 (stereo not drawn) returned USP10 block 0, UCHL1 inh -1, USP7 inh -1 and USP8 block 4.
Screening N#Cc1cccc(NC(=O)COC(=O)c2n[nH]c3ccccc23)c1 returned USP10 block 31*, UCHL1 inh 4, USP7 inh 17 and USP8 block 28.
Screening CCc1ccc(OCC(=O)Nc2cccc(-c3nc4ccccc4s3)c2)cc1 returned USP10 block 5, UCHL1 inh 1, USP7 inh 3 and USP8 block -7.
For Cc1nn(C)cc1C(=O)N1CCCC(c2[nH]c3ccccc3c2-c2ccncc2)C1 (stereo not drawn) the results were USP10 block -2, UCHL1 inh 5, USP7 inh 9 and USP8 block 7.
CCN1CCn2cc(S(=O)(=O)NCc3cc(F)cc(F)c3)cc2C1=O was read as USP10 block -1, UCHL1 inh 0, USP7 inh 2 and USP8 block -5.
COc1ccc(NC(=O)c2ccco2)cc1NC(=O)COc1ccc(Cl)cc1Cl was read as USP10 block 1, UCHL1 inh 5, USP7 inh 13 and USP8 block 43*.
For CCOC(=O)c1c2ccc(OCC(=O)NCc3ccco3)cc2n2ccccc12 the results were USP10 block -6, UCHL1 inh -37, USP7 inh -71 and USP8 block 63*.
For O=C1C(NS(=O)(=O)Cc2ccc(Cl)cc2)CCN1c1ccccc1 (stereo not drawn) the results were USP10 block 5, UCHL1 inh 9, USP7 inh 16 and USP8 block 31*.
For O=C(Nc1cccc(Cl)c1)C1C2C=CC3(O2)C1C(=O)N(C1CCCCC1)C3C(=O)NC1CCCCC1 (stereo not drawn) the results were USP10 block 5, UCHL1 inh 2, USP7 inh -73 and USP8 block -12.
For CCc1ccc(OC(C)C(=O)Nc2ccc3nsnc3c2)cc1 (stereo not drawn) the results were USP10 block 3, UCHL1 inh 6, USP7 inh -6 and USP8 block 66*.
`Cc1cccc(C(=O)Nc2c(C(=O)NCc3ccccn3)[nH]c3ccccc23)c1` gave USP10 block -2, UCHL1 inh 0, USP7 inh -4 and USP8 block -18.
Cc1nn(C)c(NC(=O)Nc2ccc(F)cc2F)c1C1=CCCCC1 was read as USP10 block -1, UCHL1 inh -1, USP7 inh -59 and USP8 block -2.
Screening O=C(NCCCN1CCN(c2ccc(F)cc2)CC1)c1ccc2c(=O)n(CCc3ccccc3)c(=O)[nH]c2c1 returned USP10 block 3, UCHL1 inh 0, USP7 inh 6 and USP8 block 30*.
Screening O=c1ccc(-c2nc(-c3ccncc3)no2)cn1Cc1noc(-c2ccccc2)n1 returned USP10 block -7, UCHL1 inh -13, USP7 inh 3 and USP8 block 53*.
Screening COc1ccc(CNC(=O)CC[C@H]2CNC(=O)[C@@H]3[C@@H](CCN3CC3CC3)N2C)cc1 returned USP10 block -3, UCHL1 inh 2, USP7 inh 7 and USP8 block 12.
`Oc1cc(OCCN2CCCCC2)ccc1-c1[nH]ncc1-c1ccccc1` gave USP10 block 0, UCHL1 inh 2, USP7 inh 1 and USP8 block 66*.
For COCCN1C(=O)c2ccccc2C(C(=O)Nc2cccnc2)C12CCCC2 (stereo not drawn) the results were USP10 block -2, UCHL1 inh 0, USP7 inh 0 and USP8 block 0.
COc1ccc(Oc2cc3n(c(=O)n2)CCc2cc(OC)c(OC)cc2-3)cc1 was read as USP10 block -6, UCHL1 inh -17, USP7 inh -11 and USP8 block -76.
Screening O=C(c1c2c(N3CCCC3)ncnc2n2ccccc12)N1CCCC1 returned USP10 block -4, UCHL1 inh -16, USP7 inh -27 and USP8 block 67*.
O=C(COC(=O)c1cc2ccccc2cc1O)Nc1ccc(Cl)cn1 was read as USP10 block -8, UCHL1 inh -11, USP7 inh -1 and USP8 block 37*.
O=C(O)c1cn(-c2ccccc2)nc1-c1cccc([N+](=O)[O-])c1 was read as USP10 block 5, UCHL1 inh 0, USP7 inh -5 and USP8 block 3.
For Cn1cnc(S(=O)(=O)N2C[C@H]3CC[C@@H](Oc4cccnc4)[C@H]3C2)c1 the results were USP10 block 0, UCHL1 inh -2, USP7 inh 0 and USP8 block -4.
For O=C(COC(=O)c1ccc(Cl)cc1)Nc1ccc2[nH]c(=O)[nH]c2c1 the results were USP10 block 8, UCHL1 inh 4, USP7 inh 12 and USP8 block 34*.
For CCc1ccc(NC(=O)Cc2nnc(-c3ccc4ncccc4c3)o2)cc1 the results were USP10 block -5, UCHL1 inh -1, USP7 inh 2 and USP8 block 51*.
For COc1cccc(C(=O)Nc2ccc(N3CCCC3=O)c(C)c2)c1OC the results were USP10 block 4, UCHL1 inh 0, USP7 inh 3 and USP8 block -10.
For COc1cc2nc(CN3CCN(c4ccc(O)cc4)CC3)[nH]c(=O)c2cc1OC the results were USP10 block -2, UCHL1 inh 2, USP7 inh 3 and USP8 block 38*.
`O=C(COC(=O)c1ccccc1OCc1ccccc1)Nc1ccc(Cl)cc1` gave USP10 block 11, UCHL1 inh 7, USP7 inh -5 and USP8 block 12.
For O=C(c1ccccc1F)N1CCC[C@@H]1Cn1nnc(-c2cccnc2)n1 the results were USP10 block 0, UCHL1 inh -1, USP7 inh 1 and USP8 block -1.
O=C(Nc1ccc2c(c1)OCCO2)C1CCC(Cn2cnc3ccccc3c2=O)CC1 (stereo not drawn) was read as USP10 block 51*, UCHL1 inh 6, USP7 inh 2 and USP8 block 3.
`O=C(Cn1c(=O)c2ccccc2n(CC(=O)Nc2ccc(Br)cc2)c1=O)NCc1ccco1` gave USP10 block 23, UCHL1 inh 0, USP7 inh 5 and USP8 block 44*.
For O=C1c2c(O)c(Cl)cc3c2[C@@]2(Oc4ccc(O)c5c4[C@]3(O2)[C@@H]2O[C@@H]2C5=O)[C@@H]2O[C@H]12 the results were USP10 block 40*, UCHL1 inh 84*, USP7 inh 82* and USP8 block 27.
Cc1nn(-c2ccc(Cl)cc2)cc1-c1noc(C(=O)NCCCN2CCOCC2)n1 was read as USP10 block -3, UCHL1 inh -5, USP7 inh -83 and USP8 block 0.
For COc1ccc(Cl)cc1C(=O)NCC1(O)CCOc2ccccc21 (stereo not drawn) the results were USP10 block 1, UCHL1 inh -5, USP7 inh -30 and USP8 block -76.
Cc1nnc(-c2ccc3ccn(CC(=O)NC4CCCCCC4)c3c2)o1 was read as USP10 block -3, UCHL1 inh 1, USP7 inh 0 and USP8 block 24.
Screening O=C(NC1CC1)c1ccc2c(=O)n(-c3ccc(F)cc3)cnc2c1 returned USP10 block -1, UCHL1 inh -3, USP7 inh -7 and USP8 block 62*.
